SMILES strings stand for the structures. Unmarked numbers belong to inactive results. Records with an inconclusive call do not appear. Active and inactive are the calls of the source. Unless noted, calls follow the shape of the dose curve; as a rule, active = well fitted curve in the direction sought with a large enough effect in the repeat runs; inconclusive = weak or mixed curves; inactive = no such curve, though single readings can be large; an effect the other way counts as inactive or inconclusive.

The results in this text go back to PubChem BioAssay (Tox21).

For assay [1], the target named is Luciferin 4-monooxygenase (Photinus pyralis) (UniProt P08659). The experiment in a line: qHTS assay to identify small molecule inhibitors of firefly luciferase (AID 1224835). Also: nearly all actives have a fitted effect of over 25% in size. Also: potency is read from the fitted curve at half-maximal effect. The gist of the method:
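Inhibition of purified Photinus luciferase is measured by luminescence. Substrate levels (D-luciferin, ATP) sit at their KM values. Each compound is tested in a concentration series.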

A short description of assay [2]: qHTS assay to identify small molecule agonists of the constitutive androstane receptor (CAR) signaling pathway - cell viability counter screen (AID 1224836). Also: nearly all actives have a fitted effect of over 45% in size. Also: potency is read from the fitted curve at half-maximal effect. The essentials: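 Multiplexed viability check: HepG2-CYP2B6-hCAR cells, 15-point compound dosing, 0.75 uM PK11195 final, 23 h at 37 C, CellTiter-Fluor fluorescence.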
A general note: In qHTS, concentration-response curves come from the screen itself.

Assay [3] in a line: qHTS assay to identify small molecule antagonists of the constitutive androstane receptor (CAR) signaling pathway - cell viability counter screen (AID 1224837). Also: nearly all actives have a fitted effect of over 45% in size. Also: potency is read from the fitted curve at half-maximal effect. The essentials:
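Counter screen run in HepG2-CYP2B6-hCAR cells: 4 hr settle, compound titration (15 concentrations) with 50 nM CITCO, 23 hr at 37 C/5% CO2, CellTiter-Fluor fluorescence.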

Assay [4] concerns the target Nuclear receptor subfamily 1 group I member 3 (Homo sapiens) (UniProt Q14994). The experiment in a line: qHTS assay to identify small molecule agonists of the constitutive androstane receptor (CAR) signaling pathway (AID 1224839).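 Also: HepG2 cells stably carrying human CAR and a CYP2B6 luciferase reporter; nearly all actives have a fitted effect of over 15% in size.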 The gist of the method: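 Using human hepatoma HepG2 cells engineered with hCAR and a CYP2B6-2.2kb reporter, 15-concentration compound series were incubated 24 h alongside PK11195 at 0.75 uM final, with luminescence quantified afterwards.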

The nature of assay [5]: qHTS assay to identify small molecule antagonists of the estrogen related receptor signaling pathway with the pleiotropic PPARgamma coactivator (PGC) from Tox21 10K library - cell viability counter screen (AID 1224840; active = well fitted cell-killing curve with a large enough effect in the repeat runs, not every such curve was filed as active; also: nearly all actives have a fitted effect of over 40% in size). The essentials:
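Following seeding of 2,000 PGC/ERR cells/well and 6 hours' incubation, test compounds were delivered in DMSO. The plates then sat 17.5 hours at 37 C before a fluorogenic live-cell protease reagent (CellTiter-Fluor) was read after 30 min.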

Assay [6] concerns the target Thyrotropin receptor (Homo sapiens) (UniProt P16473). The experiment in a line: qHTS assay to identify small molecule agonists of the thyroid stimulating hormone receptor (TSHR) signaling pathway (AID 1224843; calls by dose curve; also: nearly all actives have a fitted effect of over 45% in size). The gist of the method:
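HEK293 cells stably bearing the thyrotropin receptor were plated at 800 cells/well and challenged with compound (30 min, RT). Accumulated cAMP was quantified via cAMP-d2 competing for cryptate-tagged antibody.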

Assay [7] is described as follows: qHTS assay to identify small molecule agonists of H2AX - cell viability counter screen (AID 1224847; calls by dose curve;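 also: wild-type CHO-K1 cells; top concentration of the series differs between compounds; nearly all actives have a fitted effect of over 30% in size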). The essentials: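 After overnight plating of 1000 CHO-K1 cells per well, a 15-concentration compound series was applied for 3 hr at 37C. Luminescence from CellTiter-Glo, read following 30 min at room temperature, reflected cell viability.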
A short description of assay [8]: qHTS RealTime-Glo MT Cell Viability Assay in HepG2 cells - 24 hour (AID 1224867). Also: nearly all actives have a fitted effect of over 50% in size. The gist of the method:
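qHTS, HepG2, 600 cells/well, RealTime-Glo (NanoLuc + prosubstrate) added with cells; 5 h preincubation; DMSO compound addition; 37 C; luminescence at 0/8/16/24/32/40 h.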

Assay [9] in a line: qHTS RealTime-Glo MT Cell Viability Assay in HepG2 cells - 40 hour (AID 1224870). Also: nearly all actives have a fitted effect of over 50% in size. The essentials: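 Real-time viability: cells seeded at 600 per well together with NanoLuc and cell-permeant prosubstrate, compounds added after 5 h incubation. Luminescence tracked at 0, 8, 16, 24, 32 and 40 h of exposure.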
The target of assay [10] is Nuclear receptor subfamily 1 group I member 3 (Homo sapiens) (UniProt Q14994). Briefly: qHTS assay to identify small molecule antagonists of the constitutive androstane receptor (CAR) signaling pathway (AID 1224838).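 Also: HepG2 cells stably expressing hCAR with CYP2B6 luciferase reporter stimulated by CITCO; nearly all actives have a fitted effect of over 40% in size.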 The gist of the method:
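Cell line: HepG2 double-stable for hCAR and CYP2B6-2.2kb reporter. Agonist: CITCO, 50 nM final. Compounds: 15 concentrations, 24 h, 37 C. Detection: ONE-Glo luminescence.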

Assay [11] in a line: qHTS assay to identify small molecule antagonists of the estrogen related receptor signaling pathway with the pleiotropic PPARgamma coactivator (PGC) from Tox21 10K library (AID 1224841; call rule not given here; also: actives are mostly falling curves and most rising ones were filed inactive; nearly all actives have a fitted effect of over 50% in size). The essentials: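 qHTS antagonist format: PGC/ERR cells, 2k/well, compound in DMSO by pin transfer after 6 h attachment, 18 h treatment at 37 C, One-Glo luminescence read at 30 min.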
Assay [12] in a line: qHTS assay to identify small molecule agonists of the estrogen related receptor signaling pathway with the pleiotropic PPARgamma coactivator (PGC) from Tox21 10K library (AID 1224842). Also: nearly all actives have a fitted effect of over 15% in size. The gist of the method: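 Luminescence from One-Glo (30 min, room temperature) measured after PGC/ERR cells had 18 h at 37 C with pinned compound (23 nL in DMSO). Cells had been seeded at 2,000 per well and pre-incubated 6 h.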

Assay [13] is described as follows: qHTS assay to identify small molecule agonists of the hypoxia (HIF-1) signaling pathway - cell viability counter screen (AID 1224844; calls by dose curve; also: nearly all actives have a fitted effect of over 50% in size; also: potency is read from the fitted curve at half-maximal effect). The essentials: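 Cells (HRE-bla ME-180, 2,000 per well) sat 5 hrs at 37C, got compound for 17 hrs, were read for CCF4-AM FRET, and were finally lysed with CellTiter-Glo for a 30 min room-temperature luminescence read.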
The nature of assay [14]: qHTS assay to identify small molecule agonists of the estrogen related receptor (ERR) signaling pathway from Tox21 library (AID 1224849; calls by dose curve; also: nearly all actives have a fitted effect of over 15% in size). As to conditions: ERR reporter cell line, ONE-Glo luciferase, 18 h; at 92.4 µM (top of the series) unless noted. The gist of the method: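 Screening used an NTP-provided ERR luciferase cell line. Compounds in DMSO were added 6 h after seeding and left 18 h at 37 C before a 30 min ONE-Glo step and luminescence reading.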

A short description of assay [15]: qHTS RealTime-Glo MT Cell Viability Assay in HEK293 cells - 32 hour (AID 1224868). The essentials: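 Assay medium contained NanoLuc luciferase plus cell-permeant prosubstrate, added with HEK293 cells at 600 cells/well. After 5 h at 37 C/5% CO2 compounds were added; plates stayed at 37 C for 40 h with serial luminescence reads.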
The nature of assay [16]: A CellTox Green Cytotoxicity Assay to monitor cytotoxicity in HEK293 cells - 0 hour (AID 1224869). Also: nearly all actives have a fitted effect of over 50% in size. The essentials: (§1)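 Fluorescence intensity, read at 0, 8, 16, 24, 32 and 40 h of compound treatment, reflected dye binding to DNA of dead HEK293 cells; compounds (23 nL, DMSO) were added 5 h after plating cells with reagent.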
The nature of assay [17]: qHTS assay to identify small molecule agonists of the hypoxia (HIF-1) signaling pathway (AID 1224846; active = well fitted activation curve with a large enough effect in the signal ratio in the repeat runs, not every such curve was filed as active; the % refers to the signal ratio). The gist of the method: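 A low-serum medium (0.5% dialyzed FBS) holding 2,000 HRE-bla ME-180 cells per well is preincubated for 5 hrs, dosed with compounds by pintool, and kept a further 17 hrs at 37C, 5% CO2 before CCF4-AM FRET detection of beta-lactamase.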
Assay [18] can be described thus: A CellTox Green Cytotoxicity Assay to monitor cytotoxicity in HEK293 cells - 40 hour (AID 1224871). Also: nearly all actives have a fitted effect of over 45% in size. Also: potency is read from the fitted curve at half-maximal effect. The gist of the method:
as §1

Assay [19] in a line: qHTS assay to identify small molecule agonists of H2AX (AID 1224845; active = well fitted activation curve with a large enough effect in the signal ratio in the repeat runs, not every such curve was filed as active; the % refers to the signal ratio). The gist of the method: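 Phospho-H2AX Ser139 measured by HTRF (ex 320 nm; em 665 and 620 nm) after 24 hr antibody incubation. Compounds, 15 concentrations, 0.76% DMSO, were applied to CHO-K1 cells for 3hr at 37C before lysis.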
Assay [20] can be described thus: qHTS assay to identify small molecule antagonists of the estrogen related receptor (ERR) signaling pathway from Tox21 library (AID 1224848). Also: nearly all actives have a fitted effect of over 50% in size. The gist of the method:
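Reading was by luminescence 30 min after ONE-Glo addition. Before that, ERR cells at 2,000 per well had rested 6 h at 37 C/5% CO2 and then received pin-tooled compounds in DMSO for 18 h at 37 C.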
% is scaled to controls: 0 for no effect and ±100 for the full control effect.

Chain of Thyrotropin receptor (Homo sapiens) (P16473 whole entry, looked up): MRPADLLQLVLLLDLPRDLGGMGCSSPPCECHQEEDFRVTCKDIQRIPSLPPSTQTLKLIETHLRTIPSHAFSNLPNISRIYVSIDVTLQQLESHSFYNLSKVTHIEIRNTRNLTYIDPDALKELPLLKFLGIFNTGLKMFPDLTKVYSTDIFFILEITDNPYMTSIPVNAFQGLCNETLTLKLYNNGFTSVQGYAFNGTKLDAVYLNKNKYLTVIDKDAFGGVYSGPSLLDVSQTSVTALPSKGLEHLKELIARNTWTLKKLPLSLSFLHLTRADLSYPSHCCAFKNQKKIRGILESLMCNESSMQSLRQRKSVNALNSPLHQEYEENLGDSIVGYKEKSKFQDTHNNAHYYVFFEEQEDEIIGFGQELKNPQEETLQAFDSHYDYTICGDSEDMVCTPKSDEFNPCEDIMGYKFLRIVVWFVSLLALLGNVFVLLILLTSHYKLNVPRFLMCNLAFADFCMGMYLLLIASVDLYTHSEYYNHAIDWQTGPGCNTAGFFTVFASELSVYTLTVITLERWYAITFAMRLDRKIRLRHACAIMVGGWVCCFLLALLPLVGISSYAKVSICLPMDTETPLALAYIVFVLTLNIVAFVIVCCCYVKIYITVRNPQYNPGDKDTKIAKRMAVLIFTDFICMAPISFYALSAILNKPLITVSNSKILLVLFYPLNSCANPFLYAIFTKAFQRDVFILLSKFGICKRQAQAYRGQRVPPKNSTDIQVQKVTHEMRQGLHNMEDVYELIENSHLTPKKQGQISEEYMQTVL
Chain of Luciferin 4-monooxygenase (Photinus pyralis) (P08659 whole entry, looked up): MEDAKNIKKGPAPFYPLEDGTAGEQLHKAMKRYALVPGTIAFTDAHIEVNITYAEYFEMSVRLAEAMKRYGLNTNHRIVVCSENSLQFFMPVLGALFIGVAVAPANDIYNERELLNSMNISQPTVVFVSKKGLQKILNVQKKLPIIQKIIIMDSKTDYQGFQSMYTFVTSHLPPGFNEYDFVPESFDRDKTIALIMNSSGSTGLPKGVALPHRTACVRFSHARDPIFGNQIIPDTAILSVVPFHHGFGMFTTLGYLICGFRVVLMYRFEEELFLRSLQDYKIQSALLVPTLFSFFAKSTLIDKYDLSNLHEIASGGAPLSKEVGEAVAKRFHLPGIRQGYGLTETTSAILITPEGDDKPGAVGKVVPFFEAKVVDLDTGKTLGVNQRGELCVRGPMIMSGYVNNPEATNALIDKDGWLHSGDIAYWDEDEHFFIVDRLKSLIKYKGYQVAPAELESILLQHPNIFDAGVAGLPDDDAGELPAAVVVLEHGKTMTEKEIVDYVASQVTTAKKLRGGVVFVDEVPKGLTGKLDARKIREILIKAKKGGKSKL
Chain of Nuclear receptor subfamily 1 group I member 3 (Homo sapiens) (Q14994 whole entry, looked up): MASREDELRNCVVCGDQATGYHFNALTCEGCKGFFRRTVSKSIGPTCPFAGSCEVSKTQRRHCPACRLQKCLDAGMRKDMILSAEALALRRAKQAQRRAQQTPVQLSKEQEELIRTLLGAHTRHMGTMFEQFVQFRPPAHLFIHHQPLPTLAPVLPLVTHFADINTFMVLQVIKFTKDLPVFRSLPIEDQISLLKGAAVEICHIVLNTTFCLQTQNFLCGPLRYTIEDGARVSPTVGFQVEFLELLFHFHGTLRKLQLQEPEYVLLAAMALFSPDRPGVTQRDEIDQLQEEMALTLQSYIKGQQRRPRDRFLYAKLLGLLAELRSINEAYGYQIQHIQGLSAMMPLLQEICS

As to `C/C=C/C=N/NC(=O)c1ccncc1`, the Potency result in [1], in assay [2], in assay [3], in [4], in [5] and in [6] was “inactive” in each case. The Potency entry in assay [7], in assay [8] and in [9] was “inactive” throughout.

Take `CO[C@H]1C=CO[C@@]2(C)Oc3c(C)c(O)c4c(O)c(cc(O)c4c3C2=O)NC(=O)/C(C)=C\C=C/[C@H](C)[C@H](O)[C@@H](C)[C@@H](O)[C@@H](C)[C@H](OC(C)=O)[C@@H]1C`: the Potency result in [1], in assay [10], in assay [11], in [12], in assay [7] and in assay [8] was “inactive” each time. The Potency result in assay [15], in assay [16] and in [9] was “inactive” each time. In addition, the Potency in assay [2] was 61.6 µM (active); in assay [3], 48.9 µM (active); in assay [13] it was 22 µM (active). Further, the activity change, positive = activation in assay [14] is -31.9%.

Consider `C=CC(C)(CCC=C(C)C)OC(=O)/C=C/c1ccccc1` (stereo not drawn), for which the Potency result in assay [1], in assay [2], in assay [3], in [10], in assay [5] and in assay [6] was “inactive” in each case. Moreover, the Potency entry in assay [13], in assay [8], in [15] and in [9] was “inactive” each time. For the same compound, in assay [17], the compound was classed as inactive. Besides, the Potency in assay [18] was 38.9 µM (active).

For the compound `CCCSS/C(CCO)=C(\C)N(C=O)Cc1cnc(C)nc1N`, the Potency entry in assay [1], in [2], in [3], in assay [4], in assay [5] and in [6] was “inactive” each time. The Potency entry in [13] and in assay [16] was “inactive” each time. In addition, the outcome in [17] was inactive.

Take `[O]=[Zr]`: in assay [1], the Potency is 39.8 µM (active). Moreover, the Potency result in assay [2], in [3], in [5], in assay [11], in assay [12] and in [19] was “inactive” each time. Further, the Potency result in [7], in [20], in assay [8], in [15], in [16] and in assay [9] was “inactive” each time. Moreover, in assay [18], the Potency entry is “inactive”. Also, the compound was classed as inactive in [17]. Further, the activity change, positive = activation in [14] was 5.09%.

Turning to `CCCCCCCCCCCCCCCC`, the Potency result in [1], in assay [2], in assay [3], in assay [5], in assay [11] and in assay [12] was “inactive” in each case. Also, the Potency entry in assay [6], in [13], in [19], in assay [20], in assay [8] and in assay [15] was “inactive” each time. The Potency entry in assay [16], in assay [9] and in [18] was “inactive” each time. Moreover, in assay [17], the call was inactive. Besides, the activity change, positive = activation in assay [14] was 3.33%.

In the case of `CSc1c(Cl)c(Cl)c(Cl)c(Cl)c1Cl`, the Potency entry in [1], in [2], in assay [3], in assay [10], in [5] and in assay [7] was “inactive” each time. Moreover, the Potency result in assay [8], in assay [16] and in assay [9] was “inactive” in each case. In assay [18], the Potency is 48.7 µM (active).

Regarding `O=C(c1ccccc1)c1cc(Cl)ccc1O`, the Potency result in assay [1], in assay [2], in assay [3], in [10], in assay [5] and in assay [11] was “inactive” throughout. Besides, the Potency entry in assay [13], in assay [20], in assay [8] and in assay [9] was “inactive” in each case. Also, the compound was classed as inactive in assay [17]. The activity change, positive = activation in assay [14] is -10.3%.
